Screens as filed in PubChem.
NS1 inh = qHTS Assay for Inhibitors of Influenza NS1 Protein Function. Potency, µM (titrated, usually from 46.1 µM). actives 0.4% (n = 270,000); calls by dose curve; also: actives are rising curves; nearly all actives have a fitted effect of over 50% in size
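Growth recovery, yeast-based: influenza A NS1 expressed in S. cerevisiae causes slow growth, and suppressors are detected by OD600. The parent strain without NS1 is used as positive control.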
HCV inhibitor = qHTS Assay for Inhibitors of Hepatitis C Virus (HCV); Huh7.5.1 HCVcc-Cre infection, luciferase reporter, 44 h; Potency, µM (highest dose often 41.8 µM), actives largely listed as inhibitors; actives 3.4% (n = 340,000)
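Antiviral activity was scored by luciferase reporter output from cells infected with HCVcc-Cre (~0.5 moi) in presence of compound, 44 h infection period, cells seeded 1,000/well 4 h prior.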
Vaccinia mCherry = qHTS for Stage-Specific Inhibitors of Vaccinia Orthopoxvirus: mCherry Reporter Primary qHTS; Vaccinia virus mCherry reporter infection, fluorescence; Potency, µM (top dose mostly 36.5 µM), actives largely listed as inhibitors; actives 0.63% (n = 310,000); AID 720579, 2013; calls by dose curve; tested in A549 cells; also: nearly all actives have a fitted effect of over 35% in size
Vaccinia Venus = qHTS for Stage-Specific Inhibitors of Vaccinia Orthopoxvirus: Venus Reporter Primary qHTS. Vaccinia virus Venus reporter expression, fluorescence. Potency, µM (titrated, usually from 36.5 µM), hits mostly inhibitors. actives 0.46% (n = 330,000); calls by dose curve; tested in A549 cells; also: nearly all actives have a fitted effect of over 30% in size
Pf growth 48h = Primary qHTS for delayed death inhibitors of the malarial parasite plastid, 48 hour incubation | actives 5.9% (n = 310,000) | Potency, µM (highest dose often 28.7 µM), actives largely listed as inhibitors | P. falciparum luciferase growth in erythrocytes, 48 h
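Here the parasites carry a stable luciferase gene and grow inside erythrocytes in Albumax-based RPMI medium with compound for one erythrocytic cycle. Activity is scored as loss of luminescent signal.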
Pf growth 96h = Primary qHTS for delayed death inhibitors of the malarial parasite plastid, 96 hour incubation | P. falciparum luciferase reporter growth, 96 h | Potency, µM (titrated, usually from 28.7 µM), actives largely listed as inhibitors | actives 6.9% (n = 320,000) | AID 504834, 2011
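Plates of compound plus infected erythrocytes (2% hematocrit, 0.05% parasitemia final) incubate 96 hours, 37 C, 5% CO2. Detection reagent added; reduced luminescence from the parasites' luciferase reporter flags inhibition.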
A number is an active result; [ ] = another dose, or the depositor's remark. The list is not random: actives were taken first. Their share in the collection is about 11%. Unless noted, calls follow the shape of the dose curve; as a rule, active = well fitted inhibition curve with a large enough effect; inconclusive = small, poorly fitted or top-dose-only effect, or another doubt; inactive = no such curve, though single readings can be large or run the other way.

c1csc(-c2nc(N3CCOCC3)c3ccccc3n2)c1 was read as NS1 inh inactive, HCV inhibitor 11µM, Vaccinia mCherry inactive, Vaccinia Venus inactive, Pf growth 48h inactive and Pf growth 96h inactive.
Screening C=C(C)Cc1c(C)nc(-c2ccccc2)[nH]c1=O returned NS1 inh inactive, HCV inhibitor inactive and Pf growth 48h inconclusive.
CC(C)C#Cc1ccc2c(c1)O[C@@H](CN(C)S(=O)(=O)c1cn(C)cn1)[C@@H](C)CN([C@H](C)CO)S2(=O)=O was read as Vaccinia mCherry inactive and Vaccinia Venus inactive.
`Cc1ccc2oc(-c3cccc(N)c3)nc2c1` gave HCV inhibitor inactive, Vaccinia mCherry inactive, Vaccinia Venus inactive, Pf growth 48h inactive and Pf growth 96h inactive.
Screening CCCCn1c(O)c(C(C)=NCc2ccc(F)cc2)c(=O)[nH]c1=O returned NS1 inh inactive, HCV inhibitor inactive, Pf growth 48h inactive and Pf growth 96h 6.6µM.
`COc1ccc(C2=NS(=O)(=O)N(C)C(C(=O)N3CCC(C(N)=O)CC3)=C2)cc1` gave NS1 inh inactive, HCV inhibitor inactive, Vaccinia mCherry inactive, Vaccinia Venus inactive, Pf growth 48h inactive and Pf growth 96h inactive.
Cc1[nH]c2ccccc2c1N=Nc1ccccc1F was read as HCV inhibitor 10µM, Vaccinia mCherry inconclusive, Vaccinia Venus inactive, Pf growth 48h inactive and Pf growth 96h inactive.
`O=C(CCl)N(C/C=C/c1ccccc1)c1ccc2c(c1)OCCO2` gave HCV inhibitor 2.2µM, Vaccinia mCherry inactive, Vaccinia Venus inactive, Pf growth 48h inconclusive and Pf growth 96h inconclusive.
Screening Nc1nc(Br)c2c(F)cccc2c1-c1ccc(Cl)cc1 returned NS1 inh inactive, HCV inhibitor inconclusive, Pf growth 48h inconclusive and Pf growth 96h 13.1µM.
`O=C(c1ccccc1)[C@@H]1[C@@H](C(=O)c2ccc(F)cc2)[C@@]2(C(=O)Nc3ccccc32)[C@H]2c3ccccc3C=CN12` gave NS1 inh inactive, HCV inhibitor inactive, Vaccinia mCherry inactive, Vaccinia Venus inactive, Pf growth 48h 15µM and Pf growth 96h inconclusive.
Screening Cc1ccc(NC(=O)c2cc(S(=O)(=O)N3CCCC3)cn2C)cc1C returned NS1 inh inactive, HCV inhibitor inactive, Vaccinia mCherry inactive, Vaccinia Venus inactive, Pf growth 48h inconclusive and Pf growth 96h inactive.
For Cc1ccc(CN(c2ccc(C(=O)N3CCc4ccccc4C3)cc2)S(C)(=O)=O)cc1 the results were NS1 inh inactive, HCV inhibitor 10µM and Pf growth 48h inactive.
For O=C(N/N=C/c1cccs1)c1cnccn1 the results were NS1 inh inactive, HCV inhibitor inactive, Vaccinia mCherry inactive, Vaccinia Venus inactive, Pf growth 48h inactive and Pf growth 96h inactive.
CNCC(C)COc1ccccc1OCc1ccccc1 (configuration not stated) was read as NS1 inh inactive, HCV inhibitor inactive, Vaccinia mCherry inactive, Vaccinia Venus inactive, Pf growth 48h inconclusive and Pf growth 96h 11.7µM.
O=C(CCC1CCCN(C(=O)c2cncs2)C1)NCc1ccc(F)c(F)c1 (configuration not stated) was read as NS1 inh inactive, HCV inhibitor inactive, Vaccinia mCherry inactive, Vaccinia Venus inactive, Pf growth 48h inactive and Pf growth 96h 8.28µM.
COc1ccc(CNC(=O)Cn2nc(C)c3c(C)n(-c4ccc(C)cc4)nc3c2=O)cc1OC was read as NS1 inh inactive, HCV inhibitor inconclusive, Pf growth 48h inconclusive and Pf growth 96h inconclusive.
Screening COCCCN=C1NN=C(c2cc(C)n(-c3ccccc3F)c2C)CS1 returned HCV inhibitor inconclusive, Pf growth 48h inactive and Pf growth 96h inactive.
CCCCn1nc2cc(C(=O)NCc3ccc(C(F)(F)F)cc3C(F)(F)F)ccc2c1OCC was read as NS1 inh inactive, HCV inhibitor inconclusive, Vaccinia mCherry inactive, Vaccinia Venus inconclusive, Pf growth 48h inactive and Pf growth 96h inactive.
`CCOC(=O)C1=C(CC)Nc2ccccc2N=C1NC(=O)c1ccc(S(=O)(=O)N2CCOCC2)cc1` gave HCV inhibitor inactive, Vaccinia mCherry inactive, Vaccinia Venus inactive, Pf growth 48h inconclusive and Pf growth 96h 14.7µM.
NNC(=O)c1cc2c(s1)-c1cc(Cl)ccc1SC2 was read as NS1 inh inconclusive, HCV inhibitor inactive, Vaccinia mCherry inactive[7.34 µM], Vaccinia Venus inactive[7.34 µM], Pf growth 48h 9.28µM and Pf growth 96h inactive.
`CC(=O)N(Cc1ccc(F)cc1)C1=C(NCc2ccccc2)C(=O)c2ccccc2C1=O` gave NS1 inh inactive, HCV inhibitor 5.01µM, Vaccinia mCherry 2.51µM, Vaccinia Venus 3.55µM and Pf growth 96h inconclusive.
Screening Clc1ccc2c(NCCNc3ccnc4cc(Cl)ccc34)ccnc2c1 returned NS1 inh inactive.
For COc1ccc(CCNC(=O)CSc2ccc(-c3ccccc3)nn2)cc1 the results were NS1 inh inactive, HCV inhibitor inactive, Pf growth 48h inactive and Pf growth 96h inactive.
`COc1cccc(CN2CCNC(=O)C2CC(=O)NCC2CCOCC2)c1` (configuration not stated) gave NS1 inh inactive, HCV inhibitor inactive, Pf growth 48h inactive and Pf growth 96h inconclusive.
For Cc1c(O)ccc(/C=N/Nc2nc(-c3cccnc3)nc3ccccc23)c1O the results were NS1 inh inactive, HCV inhibitor 25.1µM, Vaccinia mCherry inactive, Vaccinia Venus inactive, Pf growth 48h inconclusive and Pf growth 96h 10.4µM.
For CCOC(=O)C1=CC[C@@H](c2ccccc2Cl)N(S(=O)(=O)c2ccc(C)cc2)[C@H]1C(=O)OCC the results were HCV inhibitor inconclusive, Vaccinia mCherry inconclusive, Vaccinia Venus inactive, Pf growth 48h 13µM and Pf growth 96h inconclusive.
`COc1ccc(C2c3c(ncn(CCCN4CCOCC4)c3=N)Oc3ccc4ccccc4c32)cc1OC` (configuration not stated) gave NS1 inh inactive, HCV inhibitor 22µM, Pf growth 48h 4.1µM and Pf growth 96h 1.9µM.
`CC(C)(C)c1ccc(C(=O)NCC(=O)N2CCC3(CC2)NCCc2[nH]cnc23)cc1` gave NS1 inh inactive, HCV inhibitor inactive, Pf growth 48h inactive and Pf growth 96h inactive.
`O=C(Cn1ncc2c(=O)oc3ccccc3c21)NCC1COc2ccccc2O1` (configuration not stated) gave NS1 inh inactive, HCV inhibitor inactive, Vaccinia mCherry inactive, Vaccinia Venus inactive and Pf growth 96h 1.9µM.
Screening CCc1cc2c(NCc3ccccc3)nc(C)nc2s1 returned NS1 inh inactive, HCV inhibitor 7.9µM, Pf growth 48h inactive and Pf growth 96h inactive.
